Assay results reported in PubChem BioAssay AID1220 (Sanford-Burnham Center for Chemical Genomics, 2008).
In all, about 190,000 compounds went through this assay and about 1,300 (0.68%) were called active. This is one part of a sample in which actives are shown more often than they occur. Unmarked numbers belong to inactive results. No stated cut-off is given here; in the data, active means inhibition above about 50%; inactive means the rest.

biological target: Mannose-6-phosphate isomerase (Homo sapiens) (UniProt P34949); assay: MPI inhibition at elevated mannose 6-phosphate – biochemical, fluorescence intensity, high mannose 6-phosphate, primary screen (AID 1220); conditions: recombinant PMI enzyme, coupled fluorescence intensity; at 20 µM; active compounds read high
Sequence (P34949 whole entry, looked up): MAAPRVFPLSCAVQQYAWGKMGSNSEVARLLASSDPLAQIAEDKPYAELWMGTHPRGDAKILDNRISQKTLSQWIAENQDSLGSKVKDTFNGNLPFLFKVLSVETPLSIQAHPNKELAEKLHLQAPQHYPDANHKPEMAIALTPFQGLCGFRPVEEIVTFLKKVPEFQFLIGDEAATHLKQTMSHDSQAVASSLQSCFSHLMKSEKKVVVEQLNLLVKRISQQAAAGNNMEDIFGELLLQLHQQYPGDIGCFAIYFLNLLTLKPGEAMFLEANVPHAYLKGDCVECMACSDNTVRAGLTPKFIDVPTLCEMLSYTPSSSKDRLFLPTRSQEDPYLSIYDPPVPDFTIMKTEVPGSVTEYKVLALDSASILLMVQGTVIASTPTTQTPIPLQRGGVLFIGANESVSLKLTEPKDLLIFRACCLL

SMILES | inhibition
O=c1c2cc(NC(=S)NCc3cccnc3)ccc2nc2n1CCCCC2 | 1.2%
Cc1ccsc1/C=C/c1ccc2cccc(O)c2n1 | -8.2%
CN1CCC/C1=C/C=C1\SC(=S)NC1=O | 53.1% (active)
O=C(Nc1cccc(S(=O)(=O)Nc2ccccc2Cl)c1)c1ccc(Cl)nc1 | 7.3%
Cn1nnnc1NCc1ccc(Cl)cc1 | -7.1%
CCn1cc(C(=O)O)c(=O)c2cnc(N3CCN(C(=O)Nc4cccc5ccccc45)CC3)nc21 | 58.3% (active)
Cc1cc(C)c2ccc(N)nc2c1O | 26%
COc1cc(C(=O)O/N=C(\N)c2ccc([N+](=O)[O-])cc2)cc(OC)c1OC | 5.3%
O=S(=O)(c1ccc(NC(=S)Nc2ccc3c(c2)OCO3)cc1)N1CCOCC1 | 52.2% (active)
Cc1cccc(/C=N/NC(=O)C(C)Nc2cccc3ccccc23)n1 (stereo not drawn) | -72.3%
O=C1C2C3C=CC(CC3)C2C(=O)N1/N=C/c1ccccc1O (stereo not drawn) | -0.9%
COC(=O)CCc1c(C)c(C(=O)c2ccc(F)cc2)c2ccccn12 | 6.2%
CCOc1cc(Cl)c(NC(C)=O)cc1OCC | -3.5%
c1coc(C2=Nc3cccc4cccc(c34)N2)c1 | 63.6% (active)
Cc1cc(Cl)ccc1N=c1ssnc1Cl | 13.6%
CCOc1cc(N2CCOCC2)c(OCC)cc1NC(=O)Cc1cccc(OC)c1 | 8.1%
CC(C)CSc1n[nH]c(=S)s1 | -41%
CCCCc1nnc(NC(=O)C2CCCO2)s1 (stereo not drawn) | 4.7%
O=C(c1ccc(Cl)cc1)c1c[nH]c(C(=O)NNc2cccc(Cl)n2)c1 | 4.5%
CC(=O)Nc1ccc(S(=O)(=O)Oc2ccc3c(c2)C(C)=CC(C)(C)N3)cc1 | 29.5%
CCC12CN3CC(CC)(CN(C1)C3c1ccccc1Cl)C2O (stereo not drawn) | 6.4%
CCN1CCN(C(=O)C(C)Nc2ccc(OC)cc2OC)CC1 (stereo not drawn) | 58.6% (active)
O=C(NCc1cccnc1)Nc1cccc(F)c1 | -2.6%
COc1ccc(/C=C/C(=O)OCCCN(C)C)cc1 | -6.3%
O=C(NCc1ccco1)Nc1ccccc1Cl | 5.5%

SMILES | inhibition
Cc1ccc(S(=O)(=O)/N=C(\c2ccccc2)N(C)S(=O)(=O)c2ccccc2)cc1 | -11.9%
N#CCn1c2ccccc2c2nc3ccccc3nc21 | 55.3% (active)
COCC(C)NC(C(=O)Nc1ccc(C)c(Cl)c1)c1ccccc1 (stereo not drawn) | 1.8%
O=C(Nc1ccccc1N1CCCCC1)c1ccc(-c2cccc(Cl)c2)o1 | 1.7%
O=C(COC(=O)c1nc(Cl)ccc1Cl)Nc1ccc2c(c1)OCO2 | 8.3%
O=C(Cn1nnc(-c2ccccc2F)n1)Nc1cccc2ncccc12 | -0.5%
Cc1c(NC(=O)C2CCCO2)cccc1[N+](=O)[O-] (stereo not drawn) | 0.2%
CN1CCN(C(=O)C2=C[C@H](C(C)(C)C)C[C@H](OCCCCO)O2)CC1 | 0.2%
c1cncc(CSc2ccc(-c3cccnc3)nn2)c1 | -3.2%
Cc1nn(-c2ccccc2)c(Cl)c1/C=N/NC(=O)c1cccnc1 | -3.1%
CCOC(=O)N1CCC(NC(=O)C2CCCN(c3nc4ccccc4o3)C2)CC1 (stereo not drawn) | 3.2%
CCC1CCCCN1C(=O)c1c[nH]c2ccc(S(=O)(=O)N(C)c3ccc(Cl)cc3)cc2c1=O (stereo not drawn) | 1.6%
CC(=O)N1C(=O)c2cccc3cccc(c23)C(=O)N1C(C)=O | 7.9%
CCN(CC)c1cc(NCCO)c([N+](=O)[O-])c2nonc12 | 57.4% (active)
COc1ccccc1NC(=O)Cn1cnc2sc(C(=O)NCc3ccco3)c(C)c2c1=O | -4.1%
CC(C)(C)/C(COc1ccccc1[N+](=O)[O-])=N/O | 5.7%
CC1(C)OC(C)(C)/C(=C/Nc2ccc(O)cc2)C1=O | 52.5% (active)
Cc1ccc2nc(/C(C#N)=C\c3ccc(N4CCOCC4)o3)[nH]c2c1 | 59.9% (active)
C=CCOC(=O)C1=C[C@@H](c2ccccc2)C[C@@H](OCc2ccc(CO)cc2)O1 | -6.1%
CC(C)(C)c1ccc(S(=O)(=O)N2CCCC2C(=O)N2CCOCC2)cc1 (stereo not drawn) | 3.5%
CCOC(=O)c1c(NCC2CCCO2)c2ccccc2[nH]c1=O (stereo not drawn) | -10.2%
CN(C)c1cccc(C(=O)NC2CCCCCC2)c1 | 5.6%
O=C(c1cc(-c2ccco2)on1)N1CCOCC1 | 26.3%
CCOC(=O)CSc1nc2c(c(=O)[nH]c(=O)n2C)n1CCc1ccccc1 | 8.8%
CCCNS(=O)(=O)c1ccc(CCC(=O)Nc2ccc3c(c2)OCCO3)cc1 | 50.1% (active)

SMILES | inhibition
COc1ccc(N=Cc2sc3ccccc3c2Cl)cc1 | 1.8%
O=C(O)C1=C[C@H](c2ccc(Br)cc2)C[C@H](OCCCCO)O1 | -7.2%
O=C(NCc1ccc2c(c1)OCO2)Nc1ccc2nsnc2c1 | 26.7%
CCCc1cc(=O)[nH]c(SCC(=O)N(C)Cc2ccccc2)n1 | 10.9%
CCOc1cc(CNc2ccc(O)cc2)cc(Br)c1OCc1ccccc1F | 29.5%
COCCn1c(N)c(C(=O)NCC2CCCO2)c2nc3ccccc3nc21 (stereo not drawn) | 71.5% (active)
CN1CCN(C(c2cccnc2)c2ccc3cccnc3c2O)CC1 (stereo not drawn) | 39.6%
Cc1ccnc(N2C3CCC2CC(O)(c2ccccc2)C3)n1 (stereo not drawn) | -10.5%
CN1CSC2=C(C#N)C(c3cccc(OCc4ccccc4)c3)CC(=O)N2C1 (stereo not drawn) | 59.9% (active)
CC1=C(C#N)C(=O)NC(=O)/C1=C/c1ccc(-c2ccc(S(N)(=O)=O)cc2)o1 | 18.1%
CCOc1ccccc1NC(=O)CN(c1ccc(OC)cc1OC)S(=O)(=O)c1ccccc1[N+](=O)[O-] | -0.9%
C/C(=N\Nc1ccc(F)cc1F)c1ccc(N2CCOCC2)cc1 | -144%
C=CCn1c(NC(=O)c2ccco2)c(S(=O)(=O)c2ccccc2)c2nc3ccccc3nc21 | 34.3%
CN(CCO)c1cc(N2CCN(C(=O)c3ccco3)CC2)c2nonc2c1[N+](=O)[O-] | 12.4%
CCCn1c(/N=C/c2cc(OC)ccc2O)nc2ccccc21 | 13.5%
COc1cc(/C=C(\C#N)C(=O)c2c[nH]c3ccccc23)cc(OC)c1O | 70% (active)
COc1ccc(COc2ccc(C3C(S(=O)(=O)c4ccccc4)CON3C)cc2OC)cc1 (stereo not drawn) | -2.4%
CC1=C(C)/C(=N\OC(=O)/C=C/c2ccccc2)C=CC1=O | 35.2%
CCN(c1cccc(C)c1)C(C(=O)Nc1ccc(OC)cc1)c1cc2c(cc1[N+](=O)[O-])OCO2 (stereo not drawn) | 54.3% (active)
O=C(Nc1nc(-c2ccc(Cl)cc2)cs1)NC1CCCCC1 | -7.6%
Nc1nn2c(-c3ccccc3)cc(=O)[nH]c2c1N=Nc1ccc(Br)cc1 | 12.3%
CCC(C)c1ccc(NC(=S)NCCn2cc(Br)cn2)cc1 (stereo not drawn) | 14.5%
Cn1c(=O)c2c(nc(N3CCCC3)n2CC(O)CO)n(C)c1=O (stereo not drawn) | -12.4%
CCS(=O)(=O)c1ccc2oc(=O)c(/C=C(\O)c3ccc(Cl)cc3)nc2c1 | 17.4%
Oc1cccc(/C=N/Nc2cccc3cccnc23)c1 | 20.3%

SMILES | inhibition
COc1ccc(N/C=C(\C(C)=O)c2ccc(OC)c(OC)c2)cc1OC | 42.8%
CCOC(=O)CNC(=O)Nc1ccccc1C(=O)OC | -7.2%
COCc1cc(CN2CCCC2)c(O)c2ncccc12 | 35.4%
COc1ccc(N2CSC3=C(C#N)C(c4ccc(OC)c(OC)c4)CC(=O)N3C2)c(OC)c1 (stereo not drawn) | -8.6%
O=C(CN1CCN(c2ccc(O)cc2)CC1)NC(c1ccccc1)c1ccccc1 | 64% (active)
CCOc1ccc(N(CC(=O)N/N=C/c2cccnc2)S(C)(=O)=O)cc1 | -3.8%
C=CCNC(=S)Nc1ccc2nsnc2c1 | 9.9%
CCn1c(Cc2cccs2)nnc1SCC(=O)NC(C)(C)C | -5.7%
CC1(C)CC2CC(C)(CN2CC(=O)C(C#N)c2ccccc2)C1 (stereo not drawn) | -41%
O=[N+]([O-])c1ccc(O)c(C=Nc2ccc3oc(Cc4ccc(Cl)cc4)nc3c2)c1 | 61.1% (active)
CCc1oc(C(=O)O)cc1CN(CC)CC | 10.9%
Cc1ccc(/C=C/C(=O)NCc2cccs2)cc1 | -6.3%
CNC(=O)c1ccc(-c2sc3nc(N4CCOCC4)c4c(c3c2N)CC(C)(C)OC4)o1 | 48.4%
COc1ccc(Cc2nc(-c3ccc(-n4cccc4)cc3)no2)cc1 | -0.1%
O=C1C2C3C=CC(C3)C2C(=O)N1/N=C/c1ccc(-c2ccccc2[N+](=O)[O-])o1 (stereo not drawn) | 51.5% (active)
Cc1cc(C)nc(N(C#N)S(=O)(=O)c2ccc(Br)cc2)n1 | -3.3%
O=C(Cc1ccccc1F)Nc1cccc2cccnc12 | -1.1%
O=C(O)Cc1ccc(N=Cc2c(O)ccc3ccccc23)cc1 | 58.7% (active)
Oc1ccc(Cn2ccnc2)c2cccnc12 | 7.4%
COc1ccc(C(O)c2nccn2C)cc1 (stereo not drawn) | 9.1%
CC(C)=C1C2C=CC1C(C(=O)Nc1cccc(C)c1)C2C(=O)O (stereo not drawn) | 0.3%
O=C1c2ccccc2-c2nccnc21 | 6.6%
C=CCNc1cc(N2CCCC2)ccc1[N+](=O)[O-] | 51.8% (active)
